Source: ChEMBL document CHEMBL1961873, “Compounds: GSK PKIS; Assays: Nanosyn kinase panel” (2012)

Tests used:
[1] = target: Sphingosine kinase 1 (Homo sapiens) (UniProt Q9NYA1); conditions: at 1 µM;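 further: mean SPHK1 inhibition value reported from the GSK PKIS kinase panel screen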
[2] = target: T1, Sphingosine kinase 2 (Homo sapiens) (UniProt Q9NRA0); conditions: at 0.1 µM
T1 sequence (whole entry): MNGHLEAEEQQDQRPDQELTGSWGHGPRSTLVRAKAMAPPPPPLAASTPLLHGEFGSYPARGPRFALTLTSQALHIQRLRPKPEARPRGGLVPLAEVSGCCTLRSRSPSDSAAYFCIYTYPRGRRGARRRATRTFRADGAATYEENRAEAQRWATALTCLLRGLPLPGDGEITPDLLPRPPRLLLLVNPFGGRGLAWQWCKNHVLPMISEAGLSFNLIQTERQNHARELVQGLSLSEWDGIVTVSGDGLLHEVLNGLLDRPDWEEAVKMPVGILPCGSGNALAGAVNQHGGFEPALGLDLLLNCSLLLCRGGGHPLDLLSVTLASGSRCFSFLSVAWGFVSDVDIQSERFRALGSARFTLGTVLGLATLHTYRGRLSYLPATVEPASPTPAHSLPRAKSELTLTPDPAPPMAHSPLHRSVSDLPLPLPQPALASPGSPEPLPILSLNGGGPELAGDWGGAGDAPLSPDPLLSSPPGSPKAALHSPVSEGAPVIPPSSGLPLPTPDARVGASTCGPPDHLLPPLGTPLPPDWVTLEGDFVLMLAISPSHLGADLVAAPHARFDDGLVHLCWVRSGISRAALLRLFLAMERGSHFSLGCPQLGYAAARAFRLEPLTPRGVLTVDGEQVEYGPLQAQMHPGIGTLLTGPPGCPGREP

[3] = target: T1, Sphingosine kinase 2 (Homo sapiens); conditions: at 1 µM
[4] = target: Casein kinase II subunit alpha (Homo sapiens) (UniProt P68400); conditions: at 0.1 µM
Sequence of Casein kinase II subunit alpha (Homo sapiens) (P68400 whole entry, looked up): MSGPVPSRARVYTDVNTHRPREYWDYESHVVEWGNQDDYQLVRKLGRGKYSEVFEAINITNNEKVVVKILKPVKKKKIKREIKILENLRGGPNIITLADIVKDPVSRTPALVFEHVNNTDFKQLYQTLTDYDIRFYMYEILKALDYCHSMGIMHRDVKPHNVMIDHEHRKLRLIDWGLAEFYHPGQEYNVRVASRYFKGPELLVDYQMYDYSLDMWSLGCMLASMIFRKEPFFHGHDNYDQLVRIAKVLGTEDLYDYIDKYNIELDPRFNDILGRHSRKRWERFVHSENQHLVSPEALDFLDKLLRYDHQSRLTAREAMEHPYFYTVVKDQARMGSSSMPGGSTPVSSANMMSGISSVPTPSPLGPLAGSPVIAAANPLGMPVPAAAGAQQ

[5] = target: Casein kinase II subunit alpha (Homo sapiens) (UniProt P68400); conditions: at 1 µM
[6] = target: T2, Inhibitor of nuclear factor kappa-B kinase subunit alpha (Homo sapiens) (UniProt O15111); conditions: at 0.1 µM
T2 sequence (whole entry): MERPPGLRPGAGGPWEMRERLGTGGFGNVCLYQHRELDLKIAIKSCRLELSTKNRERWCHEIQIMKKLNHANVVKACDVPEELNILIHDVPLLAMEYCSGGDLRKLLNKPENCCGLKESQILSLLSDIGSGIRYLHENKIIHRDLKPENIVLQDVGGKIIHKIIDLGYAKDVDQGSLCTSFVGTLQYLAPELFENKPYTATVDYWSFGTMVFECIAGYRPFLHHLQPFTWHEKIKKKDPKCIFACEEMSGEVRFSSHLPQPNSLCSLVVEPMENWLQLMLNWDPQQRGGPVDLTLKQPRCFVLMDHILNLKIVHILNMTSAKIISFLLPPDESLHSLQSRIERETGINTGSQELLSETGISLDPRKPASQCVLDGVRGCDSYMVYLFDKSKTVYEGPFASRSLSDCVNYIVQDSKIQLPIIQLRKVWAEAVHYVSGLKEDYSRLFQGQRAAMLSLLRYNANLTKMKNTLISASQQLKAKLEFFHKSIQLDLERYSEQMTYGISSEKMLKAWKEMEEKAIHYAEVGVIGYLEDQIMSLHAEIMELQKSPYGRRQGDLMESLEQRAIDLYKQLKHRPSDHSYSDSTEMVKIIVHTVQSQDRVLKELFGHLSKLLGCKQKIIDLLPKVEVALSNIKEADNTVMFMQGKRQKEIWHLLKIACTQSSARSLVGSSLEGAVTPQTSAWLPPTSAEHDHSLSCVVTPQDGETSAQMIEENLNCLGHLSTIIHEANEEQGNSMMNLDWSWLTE

[7] = target: T2, Inhibitor of nuclear factor kappa-B kinase subunit alpha (Homo sapiens); conditions: at 1 µM
[8] = target: T3, Inhibitor of nuclear factor kappa-B kinase subunit beta (Homo sapiens) (UniProt O14920); conditions: at 0.1 µM
T3 sequence (whole entry): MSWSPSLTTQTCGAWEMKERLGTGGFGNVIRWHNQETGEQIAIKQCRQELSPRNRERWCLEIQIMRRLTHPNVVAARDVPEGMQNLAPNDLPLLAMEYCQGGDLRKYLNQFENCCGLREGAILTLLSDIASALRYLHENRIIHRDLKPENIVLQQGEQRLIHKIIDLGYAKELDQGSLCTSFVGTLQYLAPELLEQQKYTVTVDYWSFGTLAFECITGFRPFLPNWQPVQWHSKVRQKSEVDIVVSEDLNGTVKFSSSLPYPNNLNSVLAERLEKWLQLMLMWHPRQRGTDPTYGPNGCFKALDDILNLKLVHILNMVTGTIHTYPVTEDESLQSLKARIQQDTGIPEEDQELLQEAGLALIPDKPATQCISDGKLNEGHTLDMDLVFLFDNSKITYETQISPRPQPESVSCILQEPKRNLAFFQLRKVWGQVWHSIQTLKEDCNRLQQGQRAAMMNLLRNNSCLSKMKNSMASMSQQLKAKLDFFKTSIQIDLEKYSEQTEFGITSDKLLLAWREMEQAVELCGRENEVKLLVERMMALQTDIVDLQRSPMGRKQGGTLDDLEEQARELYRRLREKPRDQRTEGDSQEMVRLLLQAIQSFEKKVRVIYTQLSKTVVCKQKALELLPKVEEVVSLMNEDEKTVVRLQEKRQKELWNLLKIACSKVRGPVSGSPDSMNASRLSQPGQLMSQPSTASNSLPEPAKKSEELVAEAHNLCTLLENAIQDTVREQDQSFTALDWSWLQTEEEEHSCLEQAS

[9] = target: T3, Inhibitor of nuclear factor kappa-B kinase subunit beta (Homo sapiens); conditions: at 1 µM
[10] = target: T4, Inhibitor of nuclear factor kappa-B kinase subunit epsilon (Homo sapiens) (UniProt Q14164); conditions: at 0.1 µM
T4 sequence (whole entry): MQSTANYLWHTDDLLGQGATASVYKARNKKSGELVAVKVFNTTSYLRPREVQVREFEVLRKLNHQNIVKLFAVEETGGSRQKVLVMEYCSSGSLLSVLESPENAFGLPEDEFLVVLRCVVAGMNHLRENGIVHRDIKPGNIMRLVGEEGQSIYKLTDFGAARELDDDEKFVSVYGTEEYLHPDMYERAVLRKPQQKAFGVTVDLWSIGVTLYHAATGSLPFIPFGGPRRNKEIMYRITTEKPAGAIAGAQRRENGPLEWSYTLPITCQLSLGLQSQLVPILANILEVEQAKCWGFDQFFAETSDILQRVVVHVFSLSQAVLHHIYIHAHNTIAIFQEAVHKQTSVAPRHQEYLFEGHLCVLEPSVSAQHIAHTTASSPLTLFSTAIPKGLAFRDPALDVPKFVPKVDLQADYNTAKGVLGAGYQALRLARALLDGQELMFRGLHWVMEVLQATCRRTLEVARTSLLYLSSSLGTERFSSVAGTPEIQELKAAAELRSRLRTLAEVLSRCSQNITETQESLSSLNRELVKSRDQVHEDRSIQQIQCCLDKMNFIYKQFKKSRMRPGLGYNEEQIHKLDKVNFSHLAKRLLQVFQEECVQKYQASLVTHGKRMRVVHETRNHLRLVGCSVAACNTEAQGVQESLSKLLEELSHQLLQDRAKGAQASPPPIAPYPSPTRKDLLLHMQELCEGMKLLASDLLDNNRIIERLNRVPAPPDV

[11] = target: T4, Inhibitor of nuclear factor kappa-B kinase subunit epsilon (Homo sapiens); conditions: at 1 µM
[12] = target: T5, Serine/threonine-protein kinase Nek1 (Homo sapiens) (UniProt Q96PY6); conditions: at 0.1 µM
T5 sequence (whole entry): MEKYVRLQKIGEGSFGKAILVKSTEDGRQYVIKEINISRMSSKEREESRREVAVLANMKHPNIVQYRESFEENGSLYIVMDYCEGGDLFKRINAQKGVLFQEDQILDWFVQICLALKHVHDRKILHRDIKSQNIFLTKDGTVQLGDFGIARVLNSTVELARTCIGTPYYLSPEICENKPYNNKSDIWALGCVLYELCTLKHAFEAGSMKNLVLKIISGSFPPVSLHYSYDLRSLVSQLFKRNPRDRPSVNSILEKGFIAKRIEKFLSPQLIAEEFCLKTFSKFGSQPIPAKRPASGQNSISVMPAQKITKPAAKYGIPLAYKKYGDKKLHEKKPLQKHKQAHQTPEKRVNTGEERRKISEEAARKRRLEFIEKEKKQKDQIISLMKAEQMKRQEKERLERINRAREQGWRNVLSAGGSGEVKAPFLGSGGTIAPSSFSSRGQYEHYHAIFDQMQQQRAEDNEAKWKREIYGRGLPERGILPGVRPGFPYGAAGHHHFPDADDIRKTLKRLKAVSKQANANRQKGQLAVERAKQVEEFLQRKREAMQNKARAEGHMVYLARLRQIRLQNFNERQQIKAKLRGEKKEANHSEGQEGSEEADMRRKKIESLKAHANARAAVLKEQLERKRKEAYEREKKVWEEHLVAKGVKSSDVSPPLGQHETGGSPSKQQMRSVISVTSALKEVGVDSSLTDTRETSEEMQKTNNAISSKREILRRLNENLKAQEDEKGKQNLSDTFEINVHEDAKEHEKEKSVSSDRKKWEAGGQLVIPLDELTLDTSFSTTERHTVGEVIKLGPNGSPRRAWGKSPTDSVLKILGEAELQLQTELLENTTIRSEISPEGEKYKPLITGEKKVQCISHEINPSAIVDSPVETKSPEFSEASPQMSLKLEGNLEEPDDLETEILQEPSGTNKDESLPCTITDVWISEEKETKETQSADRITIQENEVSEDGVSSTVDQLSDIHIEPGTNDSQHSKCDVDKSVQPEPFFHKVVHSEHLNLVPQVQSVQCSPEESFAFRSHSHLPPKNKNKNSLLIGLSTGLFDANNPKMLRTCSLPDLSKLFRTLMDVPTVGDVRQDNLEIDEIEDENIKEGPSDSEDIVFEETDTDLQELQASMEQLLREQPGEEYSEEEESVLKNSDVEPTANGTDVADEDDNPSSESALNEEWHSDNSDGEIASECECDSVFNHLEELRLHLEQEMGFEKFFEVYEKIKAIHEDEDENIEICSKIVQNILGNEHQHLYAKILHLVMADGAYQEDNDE

[13] = target: T5, Serine/threonine-protein kinase Nek1 (Homo sapiens); conditions: at 1 µM
[14] = target: T6, Serine/threonine-protein kinase Nek2 (Homo sapiens) (UniProt P51955); conditions: at 0.1 µM
T6 sequence (whole entry): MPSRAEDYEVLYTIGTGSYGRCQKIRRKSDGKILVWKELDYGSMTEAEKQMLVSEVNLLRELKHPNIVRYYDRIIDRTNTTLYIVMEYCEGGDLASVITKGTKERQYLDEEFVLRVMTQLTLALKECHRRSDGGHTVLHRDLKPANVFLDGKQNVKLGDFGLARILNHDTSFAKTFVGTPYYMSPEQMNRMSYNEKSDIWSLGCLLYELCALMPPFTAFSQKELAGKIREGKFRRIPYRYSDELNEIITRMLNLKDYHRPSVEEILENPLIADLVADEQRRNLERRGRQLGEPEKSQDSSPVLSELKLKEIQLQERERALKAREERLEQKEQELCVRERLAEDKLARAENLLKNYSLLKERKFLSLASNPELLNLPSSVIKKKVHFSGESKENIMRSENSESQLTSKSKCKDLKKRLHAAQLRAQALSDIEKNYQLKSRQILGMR

[15] = target: T6, Serine/threonine-protein kinase Nek2 (Homo sapiens); conditions: at 1 µM
[16] = target: Serine/threonine-protein kinase Nek6 (Homo sapiens) (UniProt Q9HC98); conditions: at 0.1 µM
Sequence of Serine/threonine-protein kinase Nek6 (Homo sapiens) (Q9HC98 whole entry): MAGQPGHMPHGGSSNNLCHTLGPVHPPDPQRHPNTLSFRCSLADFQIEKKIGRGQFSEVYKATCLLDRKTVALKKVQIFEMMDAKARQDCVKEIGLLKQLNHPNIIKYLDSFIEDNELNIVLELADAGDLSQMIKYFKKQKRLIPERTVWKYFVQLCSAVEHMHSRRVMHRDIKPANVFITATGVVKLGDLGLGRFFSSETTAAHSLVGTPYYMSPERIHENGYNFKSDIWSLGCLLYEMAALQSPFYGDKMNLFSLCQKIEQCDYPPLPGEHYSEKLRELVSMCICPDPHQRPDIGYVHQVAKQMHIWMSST

[17] = target: Serine/threonine-protein kinase Nek6 (Homo sapiens) (UniProt Q9HC98); conditions: at 1 µM
[18] = target: Serine/threonine-protein kinase Nek7 (Homo sapiens) (UniProt Q8TDX7); conditions: at 0.1 µM
Sequence of Serine/threonine-protein kinase Nek7 (Homo sapiens) (Q8TDX7 whole entry, looked up): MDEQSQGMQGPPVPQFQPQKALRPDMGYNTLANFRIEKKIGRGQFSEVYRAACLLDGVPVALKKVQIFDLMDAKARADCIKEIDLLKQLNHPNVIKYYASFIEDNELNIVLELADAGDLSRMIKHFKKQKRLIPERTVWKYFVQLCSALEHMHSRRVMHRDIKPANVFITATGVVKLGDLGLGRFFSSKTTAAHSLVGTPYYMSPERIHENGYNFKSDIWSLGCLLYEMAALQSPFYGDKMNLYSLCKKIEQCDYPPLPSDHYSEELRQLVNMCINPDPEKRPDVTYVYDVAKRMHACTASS

[19] = target: Serine/threonine-protein kinase Nek7 (Homo sapiens) (UniProt Q8TDX7); conditions: at 1 µM
[20] = target: T7, Serine/threonine-protein kinase Nek9 (Homo sapiens) (UniProt Q8TD19); conditions: at 0.1 µM;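 further: reported value is the mean percent inhibition of NEK9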
T7 sequence (whole entry): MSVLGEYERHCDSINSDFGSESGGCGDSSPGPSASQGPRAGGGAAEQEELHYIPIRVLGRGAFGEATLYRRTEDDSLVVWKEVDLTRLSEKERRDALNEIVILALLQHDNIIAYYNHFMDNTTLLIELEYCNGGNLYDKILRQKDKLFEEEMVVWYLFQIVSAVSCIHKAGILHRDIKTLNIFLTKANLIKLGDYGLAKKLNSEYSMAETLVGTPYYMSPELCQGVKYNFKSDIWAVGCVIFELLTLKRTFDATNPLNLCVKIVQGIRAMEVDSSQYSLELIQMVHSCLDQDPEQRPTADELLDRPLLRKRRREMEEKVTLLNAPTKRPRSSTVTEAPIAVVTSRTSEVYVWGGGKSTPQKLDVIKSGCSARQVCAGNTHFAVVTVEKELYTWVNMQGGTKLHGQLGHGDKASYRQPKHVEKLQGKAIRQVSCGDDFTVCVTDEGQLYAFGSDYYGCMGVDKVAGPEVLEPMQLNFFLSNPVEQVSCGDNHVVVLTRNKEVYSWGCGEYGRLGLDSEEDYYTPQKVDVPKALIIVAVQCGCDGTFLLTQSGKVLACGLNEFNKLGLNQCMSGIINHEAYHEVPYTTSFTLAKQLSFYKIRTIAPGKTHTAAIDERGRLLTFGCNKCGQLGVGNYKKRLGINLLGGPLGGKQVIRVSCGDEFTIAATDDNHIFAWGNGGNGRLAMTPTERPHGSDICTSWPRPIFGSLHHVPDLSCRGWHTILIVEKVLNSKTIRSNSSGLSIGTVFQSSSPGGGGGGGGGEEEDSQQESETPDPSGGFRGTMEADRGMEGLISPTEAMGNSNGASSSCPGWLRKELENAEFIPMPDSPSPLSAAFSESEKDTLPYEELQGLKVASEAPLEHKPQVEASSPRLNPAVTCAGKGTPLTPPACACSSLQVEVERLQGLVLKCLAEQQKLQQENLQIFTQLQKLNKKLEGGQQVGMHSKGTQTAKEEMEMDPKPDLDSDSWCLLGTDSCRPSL

Sequence of Sphingosine kinase 1 (Homo sapiens) (Q9NYA1 whole entry): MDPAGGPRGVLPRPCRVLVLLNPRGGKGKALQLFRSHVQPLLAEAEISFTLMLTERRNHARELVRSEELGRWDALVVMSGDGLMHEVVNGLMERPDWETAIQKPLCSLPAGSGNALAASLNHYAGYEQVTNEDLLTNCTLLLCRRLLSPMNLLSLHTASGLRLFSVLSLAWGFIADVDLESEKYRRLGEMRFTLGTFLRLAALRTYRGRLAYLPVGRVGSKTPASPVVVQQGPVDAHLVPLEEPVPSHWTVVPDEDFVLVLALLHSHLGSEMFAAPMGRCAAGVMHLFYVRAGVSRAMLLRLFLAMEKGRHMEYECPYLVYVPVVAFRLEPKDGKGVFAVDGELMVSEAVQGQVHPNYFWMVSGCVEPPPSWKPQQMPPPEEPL

Question: For `COc1ccc(-c2coc3ncnc(N)c23)cc1`, which inhibition [1] is on record?
Answer: 2.86%

Question: And the inhibition [2]?
Answer: 1.04%

Question: And the inhibition [3]?
Answer: -0.88%

Question: What about the inhibition [4] of the same compound?
Answer: 4.06%

Question: What about the inhibition [5] of the same compound?
Answer: -2.3%

Question: And the inhibition [6]?
Answer: 4.01%

Question: And the inhibition [7]?
Answer: -4.53%

Question: What about the inhibition [8] of the same compound?
Answer: 10.3%

Question: And the inhibition [9]?
Answer: 9.84%

Question: And the inhibition [10]?
Answer: 5.67%

Question: What about the inhibition [11] of the same compound?
Answer: 4.6%

Question: What about the inhibition [12] of the same compound?
Answer: 2.17%

Question: What about the inhibition [13] of the same compound?
Answer: 2.92%

Question: What about the inhibition [14] of the same compound?
Answer: 4.88%

Question: What about the inhibition [15] of the same compound?
Answer: 4.8%

Question: And the inhibition [16]?
Answer: 1.43%

Question: And the inhibition [17]?
Answer: 2.31%

Question: And the inhibition [18]?
Answer: 6.65%

Question: What about the inhibition [19] of the same compound?
Answer: 4.79%

Question: And the inhibition [20]?
Answer: 6.76%
